These results are taken from PubChem BioAssay AID2685 (National Center for Advancing Translational Sciences (NCATS), 2010).

Structures are written as SMILES. The whole screen tested about 320,000 compounds, of which about 2,100 (0.66%) were called active. Another 53% or so got no clear call; they are omitted. The sample holds actives, similar compounds and a random draw of the others, so the mix is not that of the screen. The call rests on the fitted dose curve; in most records, active means well fitted inhibition curve with a large enough effect in the signal ratio, with a control signal flat (not every such curve was filed as active); inconclusive means small, poorly fitted or top-dose-only effect, or effect the other way, or a change in a side signal; inactive means flat fitted curve, though single readings scatter; the % refers to the signal ratio.
Potency means the concentration at half of the fitted maximal effect.

The nature of the assay: qHTS Assay for Lipid Storage Modulators in Drosophila S3 Cells.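 On cell number change: cells counted by Cell Tracker Red CMTPX staining in the red channel.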 On lipid storage change, negative = inhibition: on the % scale 0 is the no-effect control and ±100 the full control effect. Conditions: BODIPY lipid droplet fluorescence, 18-24 h, cells fed with added oleic acid; cell number change: measured here: cell count max response; series mostly up to 46.1 µM; lipid storage change, negative = inhibition: at the top concentration. The method, boiled down: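 Drosophila S3 cells got compounds at several concentrations plus oleic acid (400 uM solution). Laser-scanning cytometry with 488 nm excitation read lipid droplets at 500-530 nm and cells at 575-640 nm. Percent activity was relative to 20 uM Triacsin C.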
Background: In qHTS, concentration-response curves come from the screen itself.
Regarding `Cc1ccc(-c2nn(CC(=O)NC(C)c3ccccc3)c(=O)c3ccccc23)cc1` (centres undefined), the “lipid storage change, negative = inhibition” value is -5.81% (inactive).
On to `COc1ccc(-c2cc(CCCC(=O)NCCc3cc(OC)ccc3OC)no2)cc1`, for which the “lipid storage change, negative = inhibition” value is -25.3% (inactive) and the cell number change was 4.57%.
For `CC(=O)c1cccc(NC(=O)c2sc(Cl)nc2C)c1` the same measures were -14.7% (inactive) and 12.6%.
`COc1ccc(NC(=O)c2ccc(NCCCN3CCOCC3)c([N+](=O)[O-])c2)cc1`: the “lipid storage change, negative = inhibition” value was 9.93% (inactive) and the cell number change is 0.55%.
For the molecule `COc1ccc(C2(C(=O)Nc3ccc(C(=O)N4CCOCC4)cc3)CCOCC2)cc1`, the “lipid storage change, negative = inhibition” value is 9.82% (inactive) and the cell number change was 6.9%.
For `O=C(Nc1cccc2ncccc12)c1ccc(-c2ccc(Br)cc2)o1` the same measures were -6.65% (inactive) and -12.1%.
In the case of `O=C(c1cccc(Cl)c1)N1CCC(N2CCC(C(=O)N3CCOCC3)CC2)CC1`, the “lipid storage change, negative = inhibition” value was -10.6% (inactive) and the cell number change came out at -7.23%.
As for `COc1ccc(S(=O)(=O)N(CC(=O)NCc2ccco2)c2ccccc2)cc1`, the molecule was classed as inactive.
In the case of `O=C(NC(CCl)c1ccccc1)c1ccc(Cl)cc1` (centres undefined), the “lipid storage change, negative = inhibition” value was 1.15% (inactive) and the cell number change worked out at 13.4%.
`COc1ccc(NC(=O)C2CCN(S(=O)(=O)c3cccc4cccnc34)CC2)cc1OC`: the “lipid storage change, negative = inhibition” value is -9.44% (inactive) and the cell number change was -22.5%.
`Cc1ccc(CSc2nsc(C)c2C#N)cc1`: the call was inactive and the cell number change is 8.89%.
`COc1ccc(S(=O)(=O)NC2CCCC2)cc1Cl`: the “lipid storage change, negative = inhibition” value was -23% (inactive).
As to `CCCC(=O)Nc1ccc(Cl)c(NC(=O)c2ccc([N+](=O)[O-])cc2Cl)c1`, the “lipid storage change, negative = inhibition” value was 11.3% (inactive) and the cell number change amounted to 3.62%.
As to `Cc1ccc2ncnc(Nc3cccc(C(=O)O)c3)c2c1`, the result was inactive and the cell number change came out at -1.09%.
Turning to `O=C(COC(=O)Cn1cnc2ccccc21)Nc1cccc(S(=O)(=O)N2CCOCC2)c1`, the “lipid storage change, negative = inhibition” value is -9.22% (inactive) and the cell number change is -0.979%.
The like results for `C/C(N)=C(/C#N)C(=O)COC(=O)c1ccc(NC(N)=O)cc1` were, in that order, 7.52% (inactive) and 13.4%.
The like results for `Cn1nc([N+](=O)[O-])nc1Sc1ccc(Cl)cc1` were, in that order, -10.4% (inactive) and 9.49%.
Take `C/C(CC(=O)NC12CC3CC(CC(C3)C1)C2)=N\NC(=O)c1cnccn1`: the “lipid storage change, negative = inhibition” value was -2.28% (inactive) and the cell number change was 1.39%.
In the case of `COc1cccc(CNC(=O)c2cc(C3CC3)nc3c2cnn3C(C)C)c1`, the “lipid storage change, negative = inhibition” value was -14.5% (inactive) and the cell number change is 5.87%.
Regarding `CCCCNC(=S)NNC(=O)c1cccnc1`, the “lipid storage change, negative = inhibition” value was 5.02% (inactive) and the cell number change came out at 0.804%.
Turning to `CC1NC(=O)c2ccccc2-n2c1nc1cc(F)ccc1c2=O` (centres undefined), the “lipid storage change, negative = inhibition” value is -24.4% (inactive) and the cell number change worked out at 0.361%.
As for `CC(C)C(=O)N=c1sc2cccc(F)c2n1C`, the “lipid storage change, negative = inhibition” value was 21.4% (inactive) and the cell number change is 19.6%.
The like results for `N/C(Cc1ccc([N+](=O)[O-])cc1)=N\OC(=O)c1ccc(Br)o1` were, in that order, 6.27% (inactive) and 10.2%.
The like results for `CCN(CC)c1ccc(/C=C(\C#N)C(N)=O)cc1` were, in that order, -7.84% (inactive) and -5.93%.
As for `COc1ccc(C2CC(c3ccccc3)=NN2C(=O)COC(=O)CNC(=O)c2ccccc2)cc1` (centres undefined), the Potency is 14.6 µM (active) and the cell number change is 17%.
`Cc1cccc2c(C(=O)O)c3c(nc12)CCCCC3`: the Potency was 18.4 µM (active) and the cell number change is -17%.
Turning to `O=C1CN(c2nc(-c3cccs3)nc3sc4c(c23)CCCC4)CCN1`, the Potency is 1.64 µM (active) and the cell number change is -27.1%.
For the molecule `Cc1nnsc1C(=O)NC1CCCc2c1cnn2-c1ccccc1F` (centres undefined), the Potency is 4.11 µM (active).
Turning to `COCCNC(=O)CN(Cc1ccc(Cl)cc1)S(C)(=O)=O`, the Potency is 23.1 µM (active) and the cell number change is -6.66%.
The like results for `CCCCn1nnnc1SCC(=O)NCc1ccco1` were, in that order, 23.1 µM (active) and 0.128%.
In the case of `Cc1cc(NC(=O)CSc2nc(C(C)(C)C)nc3ccccc23)no1`, the “lipid storage change, negative = inhibition” value was -21.1% (inactive) and the cell number change was found to be -18%.
With `Cc1ccc(C(=O)OCC(=O)NCCC2=CCCCC2)cc1N`, the “lipid storage change, negative = inhibition” value was 1.1% (inactive).
`O=C(c1ccco1)N1CCN(C(=O)C2CC2)CC1`: the “lipid storage change, negative = inhibition” value is -0.297% (inactive) and the cell number change came out at 3.46%.
Take `O=C(CCC(=O)N(CC(=O)NC1CCCC1)Cc1ccccc1)Nc1nccs1`: the Potency is 3.66 µM (active) and the cell number change was 6.76%.
`Cc1cccc(NC(=O)c2c(C)cc(=O)oc2C)n1`: the Potency is 8.2 µM (active) and the cell number change is -10.1%.
Regarding `COc1ccc(C2=NC(c3ccccc3)CO2)cc1` (centres undefined), the “lipid storage change, negative = inhibition” value was -12.2% (inactive) and the cell number change is -8.42%.
The like results for `O=C(Nc1ccccc1Cl)Nc1ccccc1Cl` were, in that order, -9.54% (inactive) and -0.979%.
Consider `CC(C)N(C(=S)Nc1cccc(C(F)(F)F)c1)C(C)c1ccccn1` (centres undefined), for which the “lipid storage change, negative = inhibition” value was 0.651% (inactive).
Regarding `NS(=O)(=O)c1ccc(CCNC(=O)C(=O)NCC2OCCN2S(=O)(=O)c2ccc(Cl)cc2)cc1` (centres undefined), the molecule was called inactive and the cell number change was -8.07%.
For `CCOc1cc(C(=O)NCC2CCCO2)cc(OCC)c1OCC` (centres undefined), the outcome was inactive.
`CCCc1cc(=O)oc2c(C)c(OCC(=O)NCCN3CCOCC3)ccc12`: the “lipid storage change, negative = inhibition” value is 8.89% (inactive) and the cell number change was found to be 19.4%.
For `CCOC(=O)CSc1nc2ccccc2c(=O)n1CC1CCCO1` (centres undefined) the same measures were 10.9% (inactive) and 0.196%.
For the molecule `Cc1c(CCOC(=O)C23CC4(C)CC(C)(CC(C)(C4)C2)C3)sc[n+]1CC(=O)c1ccccc1`, the Potency is 18.4 µM (active) and the cell number change is -53.8%.
Consider `COc1ccccc1Cn1c(C)nc2ccccc21`, for which the “lipid storage change, negative = inhibition” value is 10.5% (inactive) and the cell number change is 10.6%.
The like results for `Cc1ccc(/C=C/C(=O)N(Cc2cccs2)C2CCS(=O)(=O)C2)cc1` (centres undefined) were, in that order, 18.4% (inactive) and 11.3%.
The like results for `O=C(CSc1ccc(C(F)(F)F)cc1[N+](=O)[O-])N1CCOCC1` were, in that order, -21.4% (inactive) and -7.3%.
Consider `CCC(CC)NC(=O)Nc1ccc(C)cc1`, for which the “lipid storage change, negative = inhibition” value was 5.28% (inactive) and the cell number change was found to be -11.1%.
With `Cc1ccc(N=Nc2ccc(O)c3ncccc23)cc1`, the “lipid storage change, negative = inhibition” value was 0.161% (inactive) and the cell number change was -11.6%.
